Sampled rows, rich in hits. Any-hit rate of the full collection: about 1.5%.
RTF Ca sens act: cardiac RTF calcium sensitization; P19429+P45379; IANBD-labeled TnC RTF fluorescence at EC20 calcium; 0% EC20 calcium, 100% full calcium; activation, % at 7.2 µM; 340,000 compounds, 0.24% hits;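 active = activation above the mean over all tested compounds plus 3 SD, cut at about 30% in these data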;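 note: rise in fluorescence read as greater calcium sensitivity of cardiac thin filaments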
TPT1 inhibitor: C. albicans TPT1 enzyme inhibition. recombinant caTPT1, FP RNA substrate dephosphorylation. inhibition, % at 5 µM. 300,000 compounds, 0.81% hits. AID 1962;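 active = inhibition above the mean of all tested compounds plus 3 SD, set per screening campaign, cut at about 24% in these data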
Cardiac RTF inh: cardiac RTF calcium desensitization; 340,000 compounds, 0.12% hits; IANBD-labeled cardiac RTF, Ca2+ fluorescence; inhibition, % at 7.15 µM; P19429+P45379;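 active = inhibition above the mean inhibition of all tested compounds plus 3 SD, cut at about 17% in these data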;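 note: assay run at fixed EC70 calcium of 1.6 mM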
IDE cell activ: boosts human insulin-degrading enzyme activity in HEK cells | FAbeta-B cleavage, fluorescence polarization; 0% vehicle, 100% cell-free pure enzyme wells | AID 493087 | activation, % at 5.96 µM | 340,000 compounds, 0.073% hits;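 active = activation above the mean of all tested compounds plus 3 SD, set per screening campaign, cut at about 17% in these data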
IDE inh: inhibits human insulin-degrading enzyme in HEK cells | P14735 | FAbetaB cleavage, fluorescence polarization | 320,000 compounds, 0.41% hits | inhibition, % at 5.59 µM;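 active = percent inhibition above the average of all tested compounds plus 3 SD, set per screening campaign, cut at about 16% in these data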;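 note: IDE supplied by intact live HEK cells; FP after avidin binding of uncleaved biotin substrate so inhibition keeps polarization high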
CRFR2-BP ag: agonists of human CRF-binding protein/CRF-R2 receptor complex; 350,000 compounds, 0.46% hits; activation, % at 13.2 µM; HEK293 CRF-R2/CRF-BP, calcium dye fluorescence (FLIPR); percent of saturating CRF peptide response;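 active = activation of at least 50%, plus an integration ratio under a set limit after plate pattern correction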
caTPT1 confirm: confirmation of Candida albicans TPT1 inhibitors | shares compounds with TPT1 inhibitor | recombinant caTPT1, fluorescence polarization, RNase T1 coupled | inhibition, % at 5 µM | 2,400 compounds, 74% hits;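 active = inhibition above the primary screen limit, the mean inhibition of all tested compounds plus 3 SD, cut at about 25% in these data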
RNase T1 inh: RNase T1 inhibition in TPT1 counter-screen; shares compounds with TPT1 inhibitor; AID 2153; RNase T1 cleavage, fluorescence polarization, 1536-well; inhibition, % at 5 µM; 2,400 compounds, 83% hits;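 active = inhibition above the solvent-only control well mean plus 3 SD, limit set per screening run, cut at about 23% in these data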;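 note: inhibitors block cleavage so intact labeled substrate keeps polarization high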
Target sequence (P00651 whole entry, looked up): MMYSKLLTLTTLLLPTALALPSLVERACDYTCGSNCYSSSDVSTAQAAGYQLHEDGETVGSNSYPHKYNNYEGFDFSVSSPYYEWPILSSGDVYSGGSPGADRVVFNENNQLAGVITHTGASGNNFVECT
IDE inh confirm: confirmation of human insulin-degrading enzyme inhibitors in cells. shares compounds with IDE inh. HEK cells, FAbetaB cleavage, fluorescence polarization. inhibition, % at 5.59 µM. 1,200 compounds, 51% hits. AID 435028;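 active = mean inhibition across triplicate wells above the cutoff set by the earlier primary insulin-degrading enzyme screen, cut at about 16% in these data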
HEK293 tox: kills HEK cells in IDE inhibitor counter-screen; shares compounds with IDE inh; HEK293 cytotoxicity, ATP luminescence; inhibition, % at 5.59 µM; 1,200 compounds, 28% hits; AID 449730; in the data active = inhibition above about 22%
Of the large screens only hits and unclear results are named; the others gave an inactive call (follow-up assays come after a bar, where shown).

Cc1cc(/C=C2\NC(=S)N(C)C2=O)ccc1N1CCCC1	RTF Ca sens act 87, TPT1 inhibitor 137, IDE inh 88, CRFR2-BP ag 283 | caTPT1 confirm 128 | RNase T1 inh 122 | IDE inh confirm 96 | HEK293 tox inactive
COc1ccc(C2CC(c3ccccc3O)=NN2c2ccccc2)cc1 (stereo not given)	none
Cc1cc(/C=C2\SC(=S)NC2=O)cc(C)c1O	TPT1 inhibitor 35, IDE inh 16 | caTPT1 confirm inactive | RNase T1 inh inactive | IDE inh confirm 31 | HEK293 tox inactive
Cc1cc(O)c(C(=O)Nc2cccc(Cl)c2)c(=O)n1C	none
C=CCn1cc(/C=C/c2cc[n+](C)cc2)c2ccccc21	RTF Ca sens act 170.1, TPT1 inhibitor 46.0, IDE inh 21.8, CRFR2-BP ag 77.1 | caTPT1 confirm 55.5 | RNase T1 inh 59.2 | IDE inh confirm 66.7 | HEK293 tox 84.7
CCOC(=O)Cn1cc(C=O)c2ccccc21	none
CC(/C=C1\SC(=S)N(CC(=O)O)C1=O)=C\c1ccccc1	none
CCCN1C(=O)/C(=C/c2ccc(N3CCCC3)c(C)c2)NC1=S	RTF Ca sens act 68, TPT1 inhibitor 134, IDE inh 95, CRFR2-BP ag 346 | caTPT1 confirm 139 | RNase T1 inh 130 | IDE inh confirm 128 | HEK293 tox 27
Cc1cc(NS(=O)(=O)c2ccc(NC(=O)c3c(F)c(F)c(F)c(F)c3F)cc2)nc(C)n1	none
CC(SC(C)C(=O)NN=Cc1cccc(F)c1)C(=O)NN=Cc1cccc(F)c1 (stereo not given)	none (no result: TPT1 inhibitor, IDE inh)
O=C1c2cccc3c(N4CCCCC4)ccc(c23)C(=O)N1c1ccc(O)cc1	RTF Ca sens act 115.5, TPT1 inhibitor 72.5, IDE inh 75.0, CRFR2-BP ag 223.7 | caTPT1 confirm 60.7 | RNase T1 inh 61.4 | IDE inh confirm 71.7 | HEK293 tox inactive
CS(=O)(=O)c1nsc2nc(=O)c(/C=C3\C=Nc4ccccc43)c(N)n12	none
Cc1cc(C)nc(NN2C(=O)/C(=C/c3ccc(O)cc3)SC2=S)n1	TPT1 inhibitor 57.8, IDE inh 76.2 | caTPT1 confirm 68.3 | RNase T1 inh 71.4 | IDE inh confirm 148.1 | HEK293 tox inactive
CS(=O)(=O)N(CC(=O)NCCSCc1ccccc1)c1ccccc1Br	none
CCOC(=O)c1ccc2nc(C)c(C)nc2c1	none
CCOC(=O)c1sc2cc([N+](=O)[O-])cc(SCCO)c2c1N	none
CCOC(=O)C1C(=O)C=C(/C=C/c2ccc(N(C)C)cc2)CC1c1ccccc1 (stereo not given)	RTF Ca sens act 108.1, TPT1 inhibitor 89.0, IDE inh 40.4, CRFR2-BP ag 292.1 | caTPT1 confirm 77.0 | RNase T1 inh 79.8 | IDE inh confirm 129.3 | HEK293 tox 24.0
COc1cccc(C2=CC(c3ccccc3)n3ncnc3N2)c1 (stereo not given)	none (no result: RTF Ca sens act, Cardiac RTF inh, IDE cell activ, CRFR2-BP ag)
COc1ccc(-n2c(C)c(C)c3c(NCCCN(C)C)ncnc32)cc1	none
C[C@H](NC(=O)c1ccccc1Cl)C(=O)OCc1cn2cc(Cl)ccc2n1	none
COc1ccc2cc(/C=C/C(=O)c3ccco3)c(Cl)nc2c1	none (no result: RTF Ca sens act, Cardiac RTF inh, IDE cell activ, CRFR2-BP ag)
CSc1nnc(C)c(/C=C/NOCc2ccc(Cl)cc2)n1	none
CN(C)c1ccc(/C=C/C(=O)c2cccc(Br)c2)cc1	RTF Ca sens act 135, TPT1 inhibitor 99, IDE inh 107, CRFR2-BP ag 278 | caTPT1 confirm 97 | RNase T1 inh 94 | IDE inh confirm 110 | HEK293 tox 26
CCN(CC)C(=O)Cn1c(C)c(/C=C/c2cc[n+](C)cc2)c2ccccc21	RTF Ca sens act 87.1, TPT1 inhibitor 108.2, IDE inh 26.3 | caTPT1 confirm 108.2 | RNase T1 inh 106.9 | IDE inh confirm 24.4 | HEK293 tox inactive
CCOC(=O)N1CCN(c2cc(=O)n(-c3cccc(Br)c3)c(=O)[nH]2)CC1	none
O=c1/c(=C\c2cc([N+](=O)[O-])cc([N+](=O)[O-])c2O)sc2nc3ccccc3n12	TPT1 inhibitor 91, IDE inh 16 | caTPT1 confirm 91 | RNase T1 inh 93 | IDE inh confirm 20 | HEK293 tox inactive
CC(C)C1C(C#N)=C(N)SC(N)=C1C#N	none
C(=Cc1c[nH]c2ccccc12)c1nccc2ccccc12	none (no result: TPT1 inhibitor, IDE inh)
C/C(=N\Nc1ccc([N+](=O)[O-])cc1)c1cc2ccccc2o1	TPT1 inhibitor 111, IDE inh 18, CRFR2-BP ag 53 | caTPT1 confirm 111 | RNase T1 inh 113 | IDE inh confirm inactive | HEK293 tox inactive
COc1ccc(Oc2nc(C)cc(C)c2S(=O)(=O)c2ccc(C)cc2)cc1	none
Cc1ccc(N=C2NC(=O)/C(=C/c3cn(C)c4ccccc34)S2)cc1C	RTF Ca sens act 69.2, TPT1 inhibitor 116.8, IDE inh 18.8, CRFR2-BP ag 63.6 | caTPT1 confirm 121.1 | RNase T1 inh 125.0 | IDE inh confirm 52.1 | HEK293 tox inactive
O=C(NN1C(=O)/C(=C/c2ccc(O)cc2)SC1=S)c1cccc(O)c1	TPT1 inhibitor 71.0, IDE inh 144.5 | caTPT1 confirm 67.0 | RNase T1 inh 72.0 | IDE inh confirm 103.7 | HEK293 tox inactive
C/C(CC(=O)NC1CCCCC1)=N\NC(=O)Cc1ccc(-c2ccccc2)cc1	none
CCCNC(=O)Cn1c(=O)/c(=C\c2ccc(-c3ccc([N+](=O)[O-])cc3)o2)s/c1=C\C(=O)C(C)(C)C	TPT1 inhibitor 108.5, IDE inh 20.5, CRFR2-BP ag 355.8 | caTPT1 confirm 99.0 | RNase T1 inh 98.6 | IDE inh confirm 77.3 | HEK293 tox inactive
